Screening data: PubChem, several laboratories
tim23-1 inh: growth inhibitors of tim23-1 mutant yeast, primary screen, luminescence, uHTS. S. cerevisiae tim23-1 growth, BacTiter-Glo luminescence, 24 h. inhibition, % at 20 µM. hit rate 1.3% among 330,000;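 active = growth inhibition of the mutant yeast at or above 50%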;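 note: temperature-sensitive mutant grown at 25 °C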
tim10-1 inh: growth inhibitors of tim10-1 mutant yeast, primary screen, luminescence, uHTS. S. cerevisiae tim10-1 ts strain growth, BacTiter-Glo, 24 h. inhibition, % at 20 µM. hit rate 2.2% among 330,000. AID 463190, 2010;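 active = inhibition of at least 40%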;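 note: mutant grown at 25 °C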
NALP3 yeast inh: NALP3 inflammasome inhibitors in reconstituted yeast, primary screen, luminescence, uHTS; Yeast reconstituted NLRP3/ASC/caspase-1, beta-gal luminescence, 24 h; AID 2825, 2010; inhibition, % at 10 µM; hit rate 0.39% among 330,000;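 active = inhibition of 50% or more; inactive = inhibition below 50%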
PfHsp90 yeast 2: growth inhibition of PfHsp90-expressing yeast, primary screen, antimalarial PfHsp90 inhibitor project, S. cerevisiae, BacTiter-Glo luminescence, single point, set 2; BacTiter-Glo ATP, 48 h; yeast lacking PDR1 and PDR3 efflux regulators; inhibition, % at 9.4 µM; AID 504621, 2011; hit rate 0.32% among 310,000;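 active = every replicate shows inhibition above about 80%, whatever the replicate mean, limit read from the data; inconclusive = mean inhibition reaches the set limit but some replicate falls short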
TIM10 inh: growth inhibitors of isogenic TIM10 control yeast, primary screen, counter-screen for tim10-1 yeast inhibitor project, luminescence, uHTS; hit rate 1.4% among 330,000; S. cerevisiae TIM10 strain growth, BacTiter-Glo luminescence, 24 h; inhibition, % at 10 µM;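 active = inhibition of 40% or more at the single tested concentration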;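 note: wild-type TIM10 isogenic control strain grown at permissive 25 °C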
SKKanGAS inh: S. pyogenes SKKanGAS growth inhibitors in kanamycin, primary screen, streptokinase expression inhibitor project, SKKanGAS strain, BacTiter-Glo luminescence | 6 h | inhibition, % at 7.5 µM | hit rate 1.3% among 300,000;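 active = mean replicate score, as percent of positive control median, at least 50; inconclusive = mean below 50 but one replicate at or above 50; inactive = mean and every replicate below 50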;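 note: strain carries kanamycin resistance gene driven by streptokinase promoter and grows in 40 µg/ml kanamycin; loss of luminescence reflects streptokinase promoter inhibition or plain growth inhibition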
NALP3 confirm: NALP3 inhibitors retested in yeast, confirmation, luminescence, single concentration; inhibition, % at 10 µM; yeast expressing human NALP3; hit rate 81% among 1,300; shares compounds with NALP3 yeast inh; in the data active = inhibition above about 48%
Casp1 ASC ctr: CASP1-PYCARD signaling inhibition in yeast, confirmatory test, counterassay for NLRP3 inhibitor program, one-dose; hit rate 66% among 1,000; yeast expressing Caspase-1-ASC, luminescence counter screen; shares compounds with NALP3 yeast inh; inhibition, % at 10 µM
NALP3 retest: NALP3 inhibitors in yeast, repeat test, confirmation, luminescence, single concentration, retest. shares compounds with NALP3 yeast inh. yeast expressing human NALP3, luminescence read-out. inhibition, % at 10 µM. hit rate 53% among 1,000. AID 488794, 2010
tim10-1 conf: growth inhibitors of tim10-1 mutant yeast, confirmation, single concentration, luminescence, S. cerevisiae; S. cerevisiae tim10-1 ts strain growth, BacTiter-Glo, 24 h; inhibition, % at 20 µM; hit rate 56% among 7,400; AID 463213, 2010; shares compounds with tim10-1 inh;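 active = inhibition of yeast growth at or above a set limit in either of two repeat tests at 20 µM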;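 note: tim10-1 mutant grown at permissive 25 °C to find synthetic lethal compounds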
TIM10 conf: growth inhibitors of wild-type TIM10 yeast, confirmation, counter-screen for tim10-1 synthetic lethality project, single concentration, luminescence, S. cerevisiae | shares compounds with TIM10 inh | S. cerevisiae tim10 strain growth, BacTiter-Glo luminescence, 24 h | inhibition, % at 10 µM | hit rate 63% among 4,600 | AID 463215, 2010;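 active = inhibition of yeast growth at or above a set limit in either of two replicates at 10 µM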; note: this counterscreen used the strain with wild-type TIM10
tim23-1 confirm: tim23-1 mutant yeast growth inhibitors, confirmation, luminescence, single concentration; shares compounds with tim23-1 inh; S. cerevisiae tim23-1 growth, BacTiter-Glo luminescence, 24 h; inhibition, % at 20 µM; hit rate 83% among 4,400; AID 463218, 2010;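 active = inhibition above about 39% in either of two replicate wells at 20 µM, limit read from the data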;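 note: temperature-sensitive tim23-1 mutant grown at 25 °C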
Hits are given with their value; i = inactive; ? = inconclusive; nt = no result given; + = active, no number. This is a sample that favours compounds with a hit; in the whole collection about 4.5% have one here. Cut-off read from the data, not from the text of the source, unless noted: active = inhibition above about 50%; inactive = the rest.

SMILES	tim23-1 inh	tim10-1 inh	NALP3 yeast inh	PfHsp90 yeast 2	TIM10 inh	SKKanGAS inh	NALP3 confirm	Casp1 ASC ctr	NALP3 retest	others
COc1ccc(CC(C)NCCC(c2ccccc2)c2ccccc2)cc1 (configuration not stated)	i	i	i	i	i	i	nt	nt	nt
C[CH2][Hg][S]c1ccccc1C(=O)O	i	i	98	109	i	nt	99	100	99
C[C@]12CC[C@H](O)CC1C(=O)CC1C2CC[C@@]2(C)C1CC[C@@H]2O (some centres not stated)	i	i	i	i	i	nt	i	50	i
CCC1C=CC=CC[C@H](C)[C@@H](O)[C@](C)(O)C(=O)[C@@H](C)[C@H](O)[C@@H](C)C(=O)[C@H](C)[C@@H](O)[C@H](C)C=CC(=O)OC2[C@@H](C)C(CC1)OC1(CC[C@@H](C)C(C[C@H](C)O)O1)[C@@H]2C (some centres not stated)	i	i	82	nt	i	nt	88	57	72
C[C@@H]1C[C@@H]([C@H](O)CC2CC(=O)NC(=O)C2)C(=O)[C@@H](C)C1	73	i	97	+	68	nt	98	99	98	TIM10 conf=64;tim23-1 confirm=69
COC(=O)C1=C(c2ccc(-c3ccccc3)c(F)c2)C[C@@H]2CC[C@H]1N2C(=O)NCCCOC(C)C	i	i	i	i	i	nt	nt	nt	nt
CC12CCC(=O)CC1CCC1C2C(=O)CC2(C)C1CCC2(C)O (configuration not stated)	nt	nt	nt	i	nt	nt	nt	nt	nt
CCn1c(O)c(/C(C)=N/N2CCCCC2c2cccnc2)c(=O)[nH]c1=S (configuration not stated)	i	48	i	i	i	i	nt	nt	nt	tim10-1 conf=i
C[C@]12CCC3C(CC[C@H]4C[C@@H](O)CC[C@]34C)C1C[C@@H](Br)[C@@H]2O (some centres not stated)	i	i	i	nt	i	nt	nt	nt	nt
CN1C(=O)C(=Cc2c(OCc3cnc(Cl)s3)ccc3ccccc23)C(=O)N(C)C1=O	75	i	59	i	46	i	58	72	62	TIM10 conf=53;tim23-1 confirm=81
CN1C(=O)C(=Cc2ccccc2OCc2ccccc2Cl)C(=O)N(C)C1=O	i	i	i	i	i	i	nt	nt	nt
CN1C(=O)/C(=C/c2cccn2-c2ccc3ccccc3c2)C(=O)NC1=S	66	56	56	i	46	?	i	nt	nt	tim10-1 conf=53;TIM10 conf=49;tim23-1 confirm=64
CC(C)COC(=O)c1ccccc1C(=O)OCC(C)C	i	i	i	i	i	i	nt	nt	nt
CN/C=C(/Cl)P(=O)(OC(C)C)OC(C)C	i	i	i	i	i	i	nt	nt	nt
C[C@]12CCC3C(CC[C@H]4C[C@@H](O)CC[C@]34C)[C@H]1CC[C@H]2O (some centres not stated)	i	i	51	i	i	nt	57	nt	nt
